# In the library only some 2.4% were active in any assay of this set; here they are far more common.
# TLR4 MyD88 comp: inhibitors of human TLR4-MyD88 binding; O00206+Q99836; HeLa CL3-4 TLR4/MyD88 BLA complementation, FRET ratio; inhibition, % at 8.4 µM; 0.18% of 200,000 active; AID 861; in the data active = inhibition above about 25%;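 note: 0% = vehicle and 100% = reference inhibitor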
# TMEM16A inh: mouse TMEM16A channel inhibition, primary screen; 1.2% of 310,000 active; AID 588511; HEK293 TMEM16A/YFP iodide influx fluorescence, ionomycin; normalized B-score (activity score, 25-100; higher = stronger inhibition) at 10 µM; Q8BHY3;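 active = ratio plate-corrected score three or more library SD toward inhibition, starting fluorescence score within five deviations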;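 note: score derived from kinetic fluorescence span divided by baseline fluorescence per well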
# TMEM16A act: mouse TMEM16A channel activation, primary screen. Q8BHY3. HEK293 TMEM16A/YFP-H148Q/I152L, iodide quench fluorescence; stronger effect = lower value. B-score at 10 µM. 0.3% of 340,000 active. AID 623877;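 active = fluorescence-ratio B-score plate-corrected deviation score at least 3 library SD below zero, with starting fluorescence score within 5 deviations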;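 note: channel opened by trigger with iodide after compound preincubation; score built on the fluorescence ratio of max minus min over baseline; more negative score means more quench and so TMEM16A activation or potentiation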
# NOD2-RIPK2 inh: inhibitors of human NOD2-RIPK2 interaction. O43353. CHO BLA complementation NOD2-RIPK2, CCF4 ratio. inhibition, % at 4.98 µM. 0.38% of 360,000 active. AID 624267; in the data active = inhibition above about 21%;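 note: 0% = vehicle only and 100% = reference blocker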
# TLR9-MyD88 inh: blocks human TLR9 binding to MyD88; AID 504734; CHO BLA complementation TLR9-MyD88, CCF4 FRET ratio; inhibition, % at 4.98 µM; 0.21% of 340,000 active; Q9NR96+Q99836;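 active = inhibition above the mean over all tested compounds plus 3 SD, cut at about 21% in these data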;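 note: 0% = DMSO only wells and 100% = clavulanate BLA inhibitor control wells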
# HTR2A ag: agonists of mouse serotonin 5-HT2A receptor (HTR2A) | P35363 | CHO-K1 mHTR2A beta-arrestin complementation, luminescence; percent of 30 µM serotonin response | activation, % at 7.6 µM | 0.66% of 360,000 active;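 active = activation above a run cutoff, the mean activation of all tested compounds plus 3 SD, cut at about 14% in these data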;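 note: 0% = plate median of compound wells and 100% = 30 µM serotonin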
# Target sequence (P35363 whole entry, looked up): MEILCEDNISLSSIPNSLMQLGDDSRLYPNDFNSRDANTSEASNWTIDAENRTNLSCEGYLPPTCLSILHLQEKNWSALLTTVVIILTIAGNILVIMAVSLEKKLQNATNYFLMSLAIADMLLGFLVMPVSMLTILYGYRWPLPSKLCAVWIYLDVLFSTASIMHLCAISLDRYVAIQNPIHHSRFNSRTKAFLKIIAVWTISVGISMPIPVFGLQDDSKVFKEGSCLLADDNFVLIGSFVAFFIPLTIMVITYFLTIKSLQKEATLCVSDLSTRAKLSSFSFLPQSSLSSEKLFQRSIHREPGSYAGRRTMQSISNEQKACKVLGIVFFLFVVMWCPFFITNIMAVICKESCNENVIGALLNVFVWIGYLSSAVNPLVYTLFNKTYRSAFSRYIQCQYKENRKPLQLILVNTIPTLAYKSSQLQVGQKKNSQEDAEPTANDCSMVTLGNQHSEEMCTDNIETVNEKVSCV
# TMEM16A reconf: reconfirmed blocker of mouse TMEM16A calcium-activated chloride channel | shares compounds with TMEM16A inh | HEK293 TMEM16A/YFP-H148Q, iodide quench fluorescence; ionomycin added to raise cell calcium | inhibition, % at 10 µM | 39% of 2,300 active | AID 652189;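 active = mean duplicate percent inhibition, scaled so buffer wells are 0 and the reference blocker 100, over three buffer SD above buffer mean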
# HEK293 Ca mobil: calcium mobilization counter-screen hit for TMEM16A inhibitor series; shares compounds with TMEM16A inh; TMEM16A/YFP HEK293, Fluo4 calcium mobilization; calcium response (% of ionomycin), % at 10 µM; 2% of 2,300 active; AID 652231;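 active = duplicate-averaged calcium signal over 20% of the ionomycin maximum, relative to buffer baseline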;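 note: each well's signal is peak minus trough fluorescence divided by its pre-addition baseline; 0% = buffer wells and 100% = ionomycin wells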
# YFP-HEK293 quench: acts in parental YFP-HEK293 cells lacking TMEM16A, counter-screen; shares compounds with TMEM16A inh; iodide YFP quench, ionomycin; YFP ratio F(max-min)/F0 at 10 µM; 2,300 tested, under 10 active; AID 652233;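 active = yellow fluorescent protein signal ratio exceeding the buffer control mean by over 5 SD of those controls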;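 note: ratio is mean of duplicate wells from kinetic YFP trace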
# ClC-1 rat inh: rat ClC-1 inhibition, TMEM16A specificity screen. shares compounds with TMEM16A inh. CHO ClC-1-YFP, iodide influx fluorescence quench; iodide control reads 0, buffer control 100. ratio percent, % at 10 µM. 2,300 tested, under 10 active. AID 652236;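 active = duplicate-mean ratio percent above the mean of iodide-only control wells, which defines zero, plus 5 of their SD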;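 note: higher percent means stronger block of ClC-1 iodide influx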
# OPRM1 ag: counter-screen for mouse HTR2A agonists: human mu opioid receptor agonists; U2OS OPRM1 beta-arrestin PathHunter, luminescence; DMSO 0%, DAMGO 9.3 µM 100%; activation, % at 9.3 µM; 5.3% of 2,300 active; shares compounds with HTR2A ag;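 active = mean activation above the mean of DMSO-only wells plus 3 SD, cut at about 0.5% in these data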
# HTR2A ag conf: confirmation of mouse HTR2A serotonin receptor agonists | shares compounds with HTR2A ag | CHO-K1 PathHunter beta-arrestin recruitment, luminescence; DMSO 0%, 30 µM serotonin 100% | activation, % at 7.6 µM | 19% of 2,300 active | AID 624381;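 active = mean activation across triplicates above the hit threshold derived in the original primary screen, cut at about 15% in these data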
# * hit, by the source's call; i = inactive; · = not tested or not shown.
SMILES,TLR4 MyD88 comp,TMEM16A inh,TMEM16A act,NOD2-RIPK2 inh,TLR9-MyD88 inh,HTR2A ag,OPRM1 ag,HTR2A ag conf,others
CCOP(=O)(OCC)C(O)c1ccc(Br)cc1 (centres undefined),-10.2,i,i,2.1,-6.1,-3.2,·,·,
N#CC1c2ccccc2C=CN1C(=O)c1ccc(N(CCCl)CCCl)cc1 (centres undefined),·,·,·,-9.6,8.9,23.8*,-0.2,-4.8,
CC1=NN=C(c2ccc(N)cc2)c2cc3c(cc2C1)OCO3,·,i,i,-7.9,-0.1,31.4*,-0.5,39.8*,
N#CC12CNCC1CN=N2 (centres undefined),·,i,i,-0.2,-0.3,22.5*,-0.4,3.5,
O=c1c2ccccc2nc(-c2ccccc2)n1-c1ccccc1O,·,i,i,2.5,-11.8,-2.2,·,·,
O=C1/C(=C\c2cccnc2)N2CCC1CC2,·,i,i,3.2,4.8,3.8,·,·,
COc1ccc(NC2Oc3cc4c(cc3C(c3cc(OC)c(OC)c(OC)c3)C2C)OCO4)cc1 (centres undefined),·,·,i,-7.1,5.5,5.9,·,·,
CCN(CC)C(=O)N[C@H]1C[C@@H]2c3cccc4[nH]cc(c34)C[C@H]2N(C)C1,9.1,i,i,-10.8,-1.1,38.9*,-0.7,92.8*,TMEM16A reconf=i;HEK293 Ca mobil=i;YFP-HEK293 quench=-0.997;ClC-1 rat inh=-3.0
COc1cc(CCN)ccc1O,·,i,i,-9.7,1.1,5.3,·,·,
O=C(NCCN1CCC2(CC1)C(=O)NCN2c1cccc(F)c1)c1ccc2ccccc2c1,·,·,·,1.4,·,-5.6,·,·,
CC[C@H](C)[C@@H]1NC(=O)CNC(=O)c2csc(n2)[C@H](C(C)(C)O)OC(=O)C(C)(C)[C@H](CCCC(C)(Cl)Cl)OC(=O)c2csc1n2,·,·,·,2.7,·,15.4*,-0.3,5.1,
Clc1ccccc1NC1=NCCCS1,·,i,i,-15.9,2.2,-7.6,·,·,
CCCN1CCO[C@@H]2c3cc(O)ccc3OC[C@H]21,·,i,i,-9.0,10.4,57.6*,-0.7,160.9*,
CN1C[C@H](CNC(=O)OCc2ccccc2)C[C@@H]2c3cccc4c3c(cn4C)C[C@H]21,-3.0,i,i,-4.8,4.2,-1.4,·,·,
CCCCCN1C(=O)c2cc(OC)ccc2[C@@]2(C(=O)OCC)Cc3cc(OC)ccc3[C@@H]12,·,·,·,8.0,·,-5.4,·,·,
N#Cc1ccc(C(=O)N2Cc3cnnn3-c3ccccc3C2C#N)cc1 (centres undefined),·,·,·,3.3,1.5,1.8,·,·,
CC(=O)N1CCC(N2CCCC(C(=O)c3cccc(Cl)c3)C2)CC1 (centres undefined),-1.5,i,i,-6.2,-1.3,35.5*,-0.2,85.8*,
COc1ccc(-n2nnnc2C(c2cccs2)N2CCC3(CC2)C(=O)NCN3c2ccccc2)cc1 (centres undefined),·,·,·,-20.1,·,-2.4,·,·,
CCc1ccc(CN2CCN(C(=O)Cc3ccccc3)CC2)cc1,-15.7,i,i,2.4,19.6,-0.2,·,·,
Cn1c(O)c(C(=O)c2ccccc2F)c(=O)n(C)c1=O,3.6,i,i,0.8,6.5,-3.8,·,·,
O=C(CCCc1ccc(N(CCCl)CCCl)cc1)NCc1ccccc1,·,·,·,-4.8,1.6,3.4,·,·,
Cn1c(O)c(C(=O)c2ccccc2)c(=O)n(C)c1=O,1.1,i,i,-0.1,2.5,17.6*,-0.4,-0.7,
CCOP(=O)(OCC)C(O)c1ccccc1 (centres undefined),·,i,i,-0.2,-10.2,15.8*,-0.6,-4.5,
Cc1cc(OCC(=O)NC(Cc2ccc(Cl)cc2)C(=O)O)c2c3c(c(=O)oc2c1)CCC3 (centres undefined),·,i,i,-0.5,-5.1,1.3,·,·,
Cc1ccc(NC2=NCCCS2)c(C)c1C,-7.8,i,i,7.8,9.8,18.5*,-0.4,14.8*,
SMILES,TLR4 MyD88 comp,TMEM16A inh,TMEM16A act,NOD2-RIPK2 inh,TLR9-MyD88 inh,HTR2A ag,OPRM1 ag,HTR2A ag conf,others
O=c1cccc2n1CC1CC2CN(C(c2cccc(F)c2)c2sc3ncnn3c2O)C1 (centres undefined),5.7,i,i,-2.4,2.2,16.5*,-0.5,2.8,
[N-]=[N+]=NCc1cn2cccnc2n1,8.1,i,i,-1.9,7.3,3.7,·,·,
O=C(Oc1c(Cl)cc(Cl)c2ccccc12)N1CCCCC1,-1.8,100*,i,-8.5,4.6,14.6*,0.2,5.5,TMEM16A reconf=i;HEK293 Ca mobil=i;YFP-HEK293 quench=-1.04;ClC-1 rat inh=-10.5
NC1CCc2cc(O)c(O)cc2C1 (centres undefined),·,i,i,2.5,-1.8,57.7*,-0.2,152.7*,
O=C(Cc1ccccc1)N1CCN(Cc2ccccc2Cl)CC1,·,25*,i,-0.3,-7.3,21.7*,-0.7,2.0,TMEM16A reconf=i;HEK293 Ca mobil=i;YFP-HEK293 quench=-0.978;ClC-1 rat inh=-10.0
COC(=O)c1ccc(NC(=O)CSc2nc3ccc(N4C(=O)C5C6C=CC(C6)C5C4=O)cc3s2)cc1 (centres undefined),8.1,i,i,-2.2,-5.7,2.2,·,·,
CCOP(=O)(OCC)C1(O)C(=O)Nc2ccc(Br)cc21 (centres undefined),1.1,i,i,1.5,-6.2,-5.4,·,·,
CCCCCCCSc1cc(OC)c(CCN(C)C)cc1OC,7.7,i,i,2.6,4.1,34.5*,0.4,17.1*,
CCCCCSc1cc(OC)c(CCN)cc1OC,-8.5,i,i,0.2,2.4,30.0*,0.1,13.4,
COC(=O)C1=C(c2ccc(F)cc2F)C[C@@H]2CC[C@H]1N2C(=O)NCC1CC1,·,·,i,-2.9,-2.2,7.7,·,·,
CCOC(=O)C12C(=O)OCC1C2c1ccccc1 (centres undefined),·,·,·,-2.6,·,-2.8,·,·,
